# Where “and” joins values, the source holds several entries; their conditions need not be identical. Identical values can stand only once. Records with an inconclusive call do not appear. Calls of active or inactive are those of the source. Unless noted, no stated cut-off is given here; in the data, active means inhibition above about 80%; inactive means the rest.
# Experiments:
# [1] = viability loss in pontine glioma line – cell-based, SU-DIPG-XVII, MIPE5.0, CellTiter-Glo, qHTS, dose response (AID 1347060; cut-off not given, nearly all actives have AC50 up to about 26 µM;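 further: cells exposed to compound for 48 hours before viability readout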); settings: CellTiter-Glo ATP luminescence
# [2] = viability loss in pontine glioma line – cell-based, SU-DIPG-IV, MIPE4.0, CellTiter-Glo, qHTS, dose response (AID 1347063; cut-off not given, nearly all actives have AC50 up to about 30 µM;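 further: compound exposure lasted 48 hours before the viability readout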); settings: CellTiter-Glo ATP luminescence
# [3] = viability loss in pontine glioma line – cell-based, SU-DIPG-XIII, MIPE5.0, CellTiter-Glo, qHTS, dose response (AID 1347064; cut-off not given, nearly all actives have AC50 up to about 23 µM;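 further: cells exposed to compound for 48 hours before the viability read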); settings: CellTiter-Glo ATP luminescence
# [4] = viability loss in pontine glioma line – cell-based, SU-DIPG-XXV, MIPE5.0, CellTiter-Glo, qHTS, dose response (AID 1347065; cut-off not given, nearly all actives have AC50 up to about 26 µM;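 further: cells exposed to compound for 48 hours before ATP readout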); settings: CellTiter-Glo ATP luminescence
# [5] = growth inhibition of DIPG cells – cell-based, MIPE4.0 library, CellTiter-Glo luminescence, qHTS (AID 1347066; cut-off not given, nearly all actives have AC50 up to about 30 µM;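 further: cells exposed to compound for 48 hours before readout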); settings: SU-DIPG-VI viability, CellTiter-Glo ATP luminescence
# [6] = JHH-DIPG-1 glioma cell viability, MIPE5.0 library, CellTiter-Glo luminescence, qHTS (AID 1347067; cut-off not given, nearly all actives have AC50 up to about 26 µM;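 further: cells exposed to compound for 48 hours before readout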); settings: JHH-DIPG-1 glioma viability, CellTiter-Glo ATP luminescence
# [7] = growth inhibition of DIPG cells – cell-based, MIPE5.0 library, qHTS (AID 1347068; cut-off not given, nearly all actives have IC50 up to about 30 µM;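 further: cells exposed to compound for 48 hours before viability readout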); settings: SU-DIPG-XXV viability
# [8] = viability loss with induced miR-34 in A549 – imaging, A549 dox-inducible miR-34, nuclei and caspase counts, primary screen (AID 1347080;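 active means compounds whose cell count with miR-34 switched on is under 0.7 times the count with it off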); settings: A549 miR-34 inducible, Hoechst nuclei count, 48 h
# [9] = MELAS cybrid and Rieske KO viability enhancers – cell-based, MELAS cybrids, Rieske KO mouse fibroblasts, CellTiter-Glo, primary screen (AID 1508586;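 active means mean z-score across replicates of 1.96 or higher in either the MELAS or the Rieske mutant cell line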;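 further: z relative to plate mean and SD of compound and empty wells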); settings: low glucose
# [10] = growth inhibition, single agent or in combination, cell-based, chromothripsis tumors, cisplatin or BGB combos (AID 1671449); settings: LFS_MB_P medulloblastoma cells;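 further: cells exposed for 96 hours; 0% = vehicle DMSO and 100% = killing by high DMSO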
# [11] = growth inhibition, single agent and combos, cell-based, chromothripsis tumors, cisplatin or BGB combos (AID 1671450); settings: HDN33 neuroblastoma cells, stronger effect = higher value;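 further: cells exposed to compound for four days; 0% = vehicle DMSO and 100% = cell killing by high DMSO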
# [12] = growth inhibition, single agents and combos, ICB984, cell-based, cisplatin or BGB combos, synergistic combos for chromothripsis tumors (AID 1671451; call rule not given here;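 further: cells exposed for 96 hours before readout; 0% = vehicle DMSO and 100% = killing by high DMSO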); settings: ICB984 medulloblastoma cells, drug combinations, stronger effect = higher value
# [13] = growth inhibition, single agents and combos, HTB85, cell-based, BGB or cisplatin IC20 combos, synergistic combos for chromothripsis tumors (AID 1671453); settings: HTB85 osteosarcoma cells, drug combinations, stronger effect = higher value;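 further: cells exposed for 96 hours before readout; 0% = vehicle DMSO and 100% = high DMSO killing control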
# [14] = growth inhibition, MDA-MB-436, cell-based, BGB or cisplatin combos, synergistic combos for chromothripsis tumors (AID 1671458; call rule not given here;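 further: cells exposed for 96 hours; 0% = vehicle DMSO and 100% = killing by high DMSO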); settings: MDA-MB-436 breast carcinoma growth inhibition, drug combinations, stronger effect = higher value
# [15] = BT084 cell growth, single and combined drugs, ICGC_MB145, cisplatin and BGB IC40 combos (AID 1671461); settings: BT084 medulloblastoma cells, drug combinations, stronger effect = higher value;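 further: cells exposed to drugs for 96 hours; 0% = vehicle DMSO and 100% = high DMSO full killing control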
# [16] = RCMB18 cell growth, single agent and combined, cisplatin and BGB IC40 combos (AID 1671462); settings: RCMB18 medulloblastoma cells, stronger effect = higher value;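 further: cells exposed to compound for four days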
smiles,measurement,setting,value
CC1(C)CCC2=C(O1)c1ccccc1C(=O)C2=O,AC50,[1],11.8 µM (active)
same,AC50,[2],20.9 µM (active)
same,AC50,[3],6.61 µM (active)
same,AC50,[4],9.34 µM (active)
same,AC50,[5],20.9 µM (active)
same,AC50,[6],7.42 µM (active)
same,IC50,[7],23.5 µM (active)
same,fold change,"[8]; stronger effect = lower value, cell number ratio, induced over uninduced",1.06 (inactive) and 1.01 (inactive)
same,fold change,[8]; measured here: relative caspase fold change +Dox/-Dox,0.218 and 1.14 and 0.258
same,cell count,"[8]; measured here: total cells with miR-34 induction, stronger effect = lower value",1260 and 1140 and 1760
same,cell count,[8]; measured here: total cells without miR-34 induction,1190 and 1130 and 1740
same,z-score,"[9]; MELAS cybrid survival, CellTiter-Glo 48 h, stronger effect = higher value",1.23 (inactive)
same,z-score,"[9]; Rieske KO mouse fibroblast survival, CellTiter-Glo 72 h",-4.3
same,inhibition,"[10]; at 0.5 µM, stronger effect = higher value",-7.4% (inactive) and 16.4% (inactive)
same,inhibition,"[10]; measured here: combination with BGB IC20, at 0.005 µM",-31.4% and 0.116%
same,inhibition,"[10]; measured here: combination with BGB IC40, at 0.005 µM",-87% and -10.2%
same,inhibition,"[10]; measured here: combination with BGB IC40, at 0.05 µM",-28.3% and -0.424%
same,inhibition,"[10]; measured here: combination with cisplatin, at 0.5 µM, stronger effect = higher value",51.9% and 10.9%
same,inhibition,"[10]; measured here: combination with cisplatin, at 5 µM, stronger effect = higher value",111% and 116%
same,inhibition,"[11]; BGB combo, at 5 µM",99.6% and 99%
same,inhibition,[11]; at 0.5 µM,-4.92% (inactive) and -3.55% (inactive)
same,inhibition,"[11]; cisplatin combo, at 5 µM",99% and 99.1%
same,inhibition,"[11]; measured here: with BGB IC20 combination, at 0.5 µM",-10.6% and -8.55%
same,inhibition,"[11]; measured here: with cisplatin IC20 combination, at 0.5 µM",4.95% and -8.23%
same,inhibition,"[11]; single agent, at 5 µM",99.5% and 99.2%
same,inhibition,"[12]; BGB IC20 combo, at 0.005 µM",-11% and 11%
same,inhibition,"[12]; BGB IC40 combo, at 0.005 µM",-16.5% and -32.8%
same,inhibition,"[12]; BGB IC40 combo, at 0.05 µM",91.3% and 98.3%
same,inhibition,[12]; at 0.5 µM,-22.3% (inactive) and -31.1% (inactive)
same,inhibition,"[12]; cisplatin combo, at 0.05 µM",91.3% and 98.3%
same,inhibition,"[12]; cisplatin combo, at 0.5 µM",-20.6% and -42.9%
same,inhibition,"[12]; cisplatin combo, at 5 µM",-38.6% and -41.8%
same,inhibition,"[12]; measured here: 5 uM single agent, at 5 µM",2.52% and -3.56%
same,inhibition,[13]; at 0.5 µM,-5.23% (inactive) and 6.87% (inactive)
same,inhibition,"[13]; measured here: with BGB IC20, at 0.5 µM",23.7% and 5.32%
same,inhibition,"[13]; measured here: with BGB IC20, at 5 µM",76.7% and 64.8%
same,inhibition,"[13]; measured here: with cisplatin IC20, at 0.5 µM",-20.9% and 1.14%
same,inhibition,"[13]; measured here: with cisplatin IC20, at 5 µM",61.5% and 60.9%
same,inhibition,"[13]; single agent, at 5 µM",70.5% and 62.3%
same,inhibition,[14]; at 0.5 µM,-2.8% (inactive) and -3.21% (inactive)
same,inhibition,"[14]; measured here: BGB combination, at 0.5 µM",3.02% and -1.78%
same,inhibition,"[14]; measured here: BGB combination, at 5 µM",81.9% and 78.2%
same,inhibition,"[14]; measured here: cisplatin combination, at 0.5 µM",-22.4% and -3.57%
same,inhibition,"[14]; measured here: cisplatin combination, at 5 µM",86.7% and 87.2%
same,inhibition,[15]; at 0.5 µM,-12.5% (inactive) and -0.136% (inactive)
same,inhibition,"[15]; cisplatin combination, at 0.5 µM",-14.9% and 2.47%
same,inhibition,"[15]; cisplatin combination, at 5 µM",78.1% and 100%
same,inhibition,"[15]; measured here: BGB IC40 combination 0.05 uM, at 0.05 µM",-20.9% and -18.5%
same,inhibition,"[15]; single agent, at 5 µM",99.5% and 99.6%
same,inhibition,[16]; at 0.5 µM,-1.45% (inactive) and 6.25% (inactive)
same,inhibition,"[16]; cisplatin combo, at 5 µM",101%
same,inhibition,"[16]; measured here: BGB IC40 combination, at 0.05 µM",-6.29% and -29%
same,inhibition,"[16]; measured here: combination with cisplatin, at 0.5 µM",-0.361% and 36.6%
same,inhibition,"[16]; single agent, at 5 µM",98.1% and 99.3%

# From PubChem BioAssay
